Assay results from the supplement of paper PMC10849652.
About 8,800 targets were measured; listed, in parts, are those with a hit and a random draw of the rest. About 0.5% of all pairs of compound and target were hits.

Columns and labels:
Assay in all cases: log2 fold change, soluble protein after heating vs DMSO (PISA); higher = thermal stabilisation; K562 lysate, 10 uM; active = over 0.2 and 3.5 SD of the protein, either way, in both replicates (recomputed)
[1] = compound: C#Cc1cccc(Nc2ncnc3cc(OCCOC)c(OCCOC)cc23)c1 [erlotinib]
In short: (§1)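 Log-two fold change in thermal stability relative to solvent controls is reported from duplicates. For each sample, crude K562 extract from dounce-homogenised pellets in PBS pH 7.4 with 1 mM MgCl2, at 1 mg/mL protein, was treated with 10 μM compound for 30 min. Aliquots heated for 3 min across 48°C-58°C were pooled, brought to 0.5% NP-40 at 4°C and cleared at 21,000xg for 90 min. The supernatant was quantified by TMTpro 16plex LC-MS/MS with channel sums equalised.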

[2] = compound: C/C(=N\NC(=O)C1=CC(=CC=C1)S(=O)(=O)N2CCOCC2)/C3=C(C=CC(=C3)Cl)O
In short: as §1

[3] = compound: C1=CC(=CC=C1C2=NC3=C(N2)C=C(C=C3)C(=O)N)OC4=CC=C(C=C4)Cl
In short: as §1

[4] = compound: C1=CC2=C(C=CC(=C2)/C=C\3/C(=O)NC(=NCC4=CC=CS4)S3)N=C1
In short: as §1

[5] = compound: C1=CC=C(C=C1)C2=NC(=C(N2)C3=CC=NC=C3)C4=CC(=C(C=C4)Cl)O
In short: as §1

[6] = compound: C1=CC=C2C(=C1)C3=NNC4=CC=CC(=C43)C2=O
In short: as §1

[7] = compound: C1COCCN1CCN2C3=CC=CC=C3N=C2NC(=O)C4=CC(=CC=C4)[N+](=O)[O-] [IRAK-1-4 Inhibitor I]
In short: as §1

[8] = compound: CC(C)(C)Cn1c(N)nc2ccc(-c3[nH]c(C(C)(C)C)nc3-c3ccc(F)cc3)nc21 [ralimetinib]
In short: as §1

[9] = compound: CC(C)(O)CC(=O)NCCn1ccc2ncnc(Nc3ccc(Oc4cccc(C(F)(F)F)c4)c(Cl)c3)c21
In short: as §1

[10] = compound: CC(C)C1=C2N=C(C=C(N2N=C1)NCC3=CC=CC=C3)NCCCCCCN
In short: as §1

[11] = compound: CC1=C(C(CC(=O)N1)C2=CC=C(C=C2)C(F)(F)F)C(=O)NC3=C(C=C4C(=C3)C=NN4)F
In short: as §1

[12] = compound: CC1=C(C2=C(C=C1)C(=O)C3=CC=CC=C3N2CCCN)C
In short: as §1

[13] = compound: CC1=C(C=C(C=C1)NC(=O)C2=CC(=CC=C2)C(C)(C)C#N)NC3=CC4=C(C=C3)N=CN(C4=O)C
In short: as §1

[14] = compound: CC1=C(C=C(C=C1)NC(=O)C2=CC(=CC=C2)N(C)C)NC(=O)C3=CC=C(C=C3)O
In short: as §1

[15] = compound: C1=CC2=NC=CN=C2C=C1/C=C/3\C(=O)NC(=O)S3
In short: as §1

[16] = compound: C1CCN(C1)C(=O)NC2=CC=CC(=C2)NC3=NC=C(C(=N3)NCCC4=CN=CN4)Br
In short: as §1

[17] = compound: C1CN(CCC1(CC2=CC=C(C=C2)Cl)N)C3=NC=NC4=C3C=CN4
In short: as §1

[18] = compound: C=CC(=O)N1CCC[C@@H](n2nc(-c3ccc(Oc4ccccc4)cc3)c3c(N)ncnc32)C1 [ibrutinib]
In short: as §1

[19] = compound: CC(=O)c1cnc2ccc(-c3cc(Cl)c(O)c(Cl)c3)nc2c1N[C@H]1CC[C@H](CN(C)C)CC1
In short: as §1

[20] = compound: CC1=CC=C(C=C1)SC2=C3C=C(SC3=CN=C2)C(=O)N
In short: as §1

Measured: log2 fold change

CHD9 (UniProt Q3L8U1)
inactive: [1] -0.046 | [2] 0.169 | [3] -0.167 | [4] 0.191 | [5] 0.043 | [6] -0.059 | [7] 0.016 | [8] -0.117 | [9] -0.147 | [10] -0.074 | [11] 0.212 | [12] 0.038 | [13] -0.031 | [14] -0.023

BMT2 (UniProt Q1RMZ1)
inactive: [11] 0.586

CCND3 (UniProt P30281)
Sequence of UniProt P30281 (P30281 whole entry, looked up): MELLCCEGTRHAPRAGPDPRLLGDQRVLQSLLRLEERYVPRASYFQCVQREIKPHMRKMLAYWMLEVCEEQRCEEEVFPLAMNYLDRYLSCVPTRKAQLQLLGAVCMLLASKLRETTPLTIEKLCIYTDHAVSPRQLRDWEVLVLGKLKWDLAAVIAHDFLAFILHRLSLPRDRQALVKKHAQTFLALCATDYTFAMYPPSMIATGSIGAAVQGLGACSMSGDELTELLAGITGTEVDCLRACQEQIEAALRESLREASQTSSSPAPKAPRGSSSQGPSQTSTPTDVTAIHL
inactive: [1] -0.034 | [3] 0.064 | [15] -0.03 | [5] 0.106 | [16] -0.228 | [17] 0.116 | [7] 0.033 | [18] 0.122 | [8] 0.039 | [9] 0 | [10] 0.032 | [11] -0.104 | [12] -0.063 | [13] -0.021 | [14] -0.067

BAHCC1 (UniProt Q9P281)
Sequence of UniProt Q9P281 (Q9P281 whole entry, looked up): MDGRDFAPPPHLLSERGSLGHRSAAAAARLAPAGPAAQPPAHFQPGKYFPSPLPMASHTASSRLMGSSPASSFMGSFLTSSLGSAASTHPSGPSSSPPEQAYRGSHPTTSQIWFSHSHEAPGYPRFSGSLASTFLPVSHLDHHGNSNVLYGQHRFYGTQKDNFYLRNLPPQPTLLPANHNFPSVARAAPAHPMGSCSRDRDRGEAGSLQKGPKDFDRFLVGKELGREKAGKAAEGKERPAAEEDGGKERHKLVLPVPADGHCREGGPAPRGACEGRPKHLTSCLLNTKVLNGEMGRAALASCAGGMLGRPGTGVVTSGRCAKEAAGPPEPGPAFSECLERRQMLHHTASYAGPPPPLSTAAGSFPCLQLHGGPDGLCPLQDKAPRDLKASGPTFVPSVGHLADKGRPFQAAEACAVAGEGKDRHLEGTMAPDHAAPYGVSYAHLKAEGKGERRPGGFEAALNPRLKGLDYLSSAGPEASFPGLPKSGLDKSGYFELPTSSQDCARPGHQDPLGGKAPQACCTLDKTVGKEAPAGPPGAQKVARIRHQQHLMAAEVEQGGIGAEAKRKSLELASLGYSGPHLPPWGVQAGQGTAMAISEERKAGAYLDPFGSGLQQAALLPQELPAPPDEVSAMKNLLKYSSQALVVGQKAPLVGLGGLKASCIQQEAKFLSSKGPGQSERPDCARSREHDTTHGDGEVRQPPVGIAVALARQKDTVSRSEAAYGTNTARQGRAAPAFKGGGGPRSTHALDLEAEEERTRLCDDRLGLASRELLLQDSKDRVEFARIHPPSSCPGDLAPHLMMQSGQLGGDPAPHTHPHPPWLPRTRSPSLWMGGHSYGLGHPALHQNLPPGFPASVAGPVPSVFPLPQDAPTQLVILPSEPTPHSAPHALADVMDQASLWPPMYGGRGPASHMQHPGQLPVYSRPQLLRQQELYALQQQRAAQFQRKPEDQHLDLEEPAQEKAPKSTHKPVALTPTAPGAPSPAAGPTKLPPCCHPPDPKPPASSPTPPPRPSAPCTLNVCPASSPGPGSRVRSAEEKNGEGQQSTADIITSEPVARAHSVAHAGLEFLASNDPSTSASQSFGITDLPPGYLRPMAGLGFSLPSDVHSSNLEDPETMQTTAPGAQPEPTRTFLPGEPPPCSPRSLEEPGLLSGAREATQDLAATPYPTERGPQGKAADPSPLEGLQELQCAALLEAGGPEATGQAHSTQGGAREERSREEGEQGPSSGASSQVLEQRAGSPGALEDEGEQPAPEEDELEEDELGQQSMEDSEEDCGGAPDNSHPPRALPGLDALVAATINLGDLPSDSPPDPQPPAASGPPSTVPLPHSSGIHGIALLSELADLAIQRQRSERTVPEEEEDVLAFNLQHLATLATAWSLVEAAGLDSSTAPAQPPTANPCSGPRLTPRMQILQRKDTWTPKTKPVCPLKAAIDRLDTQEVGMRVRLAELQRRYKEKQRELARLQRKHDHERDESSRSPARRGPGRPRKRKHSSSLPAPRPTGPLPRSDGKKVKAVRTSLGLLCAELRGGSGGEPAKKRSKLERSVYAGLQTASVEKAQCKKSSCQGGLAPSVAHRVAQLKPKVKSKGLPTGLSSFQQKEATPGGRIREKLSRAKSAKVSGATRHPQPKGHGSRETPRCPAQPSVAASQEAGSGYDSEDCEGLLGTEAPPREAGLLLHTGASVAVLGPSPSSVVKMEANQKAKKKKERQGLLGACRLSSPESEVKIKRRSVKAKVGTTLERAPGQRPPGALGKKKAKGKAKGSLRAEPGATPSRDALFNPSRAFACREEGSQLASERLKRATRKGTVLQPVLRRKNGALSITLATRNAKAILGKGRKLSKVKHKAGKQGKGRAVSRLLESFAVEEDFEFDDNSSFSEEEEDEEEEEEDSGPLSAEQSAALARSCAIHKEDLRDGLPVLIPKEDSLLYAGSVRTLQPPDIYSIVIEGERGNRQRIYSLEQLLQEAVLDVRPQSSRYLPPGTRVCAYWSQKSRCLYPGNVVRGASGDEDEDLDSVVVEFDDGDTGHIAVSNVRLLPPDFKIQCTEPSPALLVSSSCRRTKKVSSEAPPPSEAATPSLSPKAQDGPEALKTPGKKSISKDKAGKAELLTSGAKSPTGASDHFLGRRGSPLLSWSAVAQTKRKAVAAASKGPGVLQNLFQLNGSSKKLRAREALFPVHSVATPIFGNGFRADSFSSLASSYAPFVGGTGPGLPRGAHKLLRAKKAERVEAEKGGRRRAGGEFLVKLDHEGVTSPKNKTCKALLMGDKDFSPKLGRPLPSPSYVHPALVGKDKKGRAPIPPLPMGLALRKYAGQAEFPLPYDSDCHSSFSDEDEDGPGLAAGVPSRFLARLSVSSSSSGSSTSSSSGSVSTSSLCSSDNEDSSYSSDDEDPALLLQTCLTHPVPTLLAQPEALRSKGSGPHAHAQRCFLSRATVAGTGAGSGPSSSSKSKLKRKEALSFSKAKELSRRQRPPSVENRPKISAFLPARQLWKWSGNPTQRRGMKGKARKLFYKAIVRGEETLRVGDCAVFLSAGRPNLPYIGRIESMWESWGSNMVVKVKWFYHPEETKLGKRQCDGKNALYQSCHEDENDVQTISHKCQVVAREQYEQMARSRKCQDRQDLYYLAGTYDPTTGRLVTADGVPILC
inactive: [1] -0.047 | [2] 0.026 | [3] 0.076 | [4] -0.126 | [6] -0.009 | [16] -0.101 | [17] -0.11 | [19] -0.045 | [10] -0.018 | [11] -0.114 | [12] -0.008 | [13] 0.013 | [20] 0.074

CENPV (UniProt Q7Z7K6)
Sequence of UniProt Q7Z7K6 (Q7Z7K6 whole entry, looked up): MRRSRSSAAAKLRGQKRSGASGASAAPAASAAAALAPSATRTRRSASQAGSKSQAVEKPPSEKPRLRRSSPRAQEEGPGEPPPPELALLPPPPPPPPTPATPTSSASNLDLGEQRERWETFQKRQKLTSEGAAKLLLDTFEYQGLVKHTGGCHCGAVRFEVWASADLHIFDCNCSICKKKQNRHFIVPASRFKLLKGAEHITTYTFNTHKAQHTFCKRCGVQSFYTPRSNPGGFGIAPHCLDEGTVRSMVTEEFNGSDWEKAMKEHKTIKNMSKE
inactive: [2] -0.033 | [4] 0.013 | [15] -0.093 | [5] -0.193 | [6] 0.015 | [16] -0.037 | [17] 0.012 | [7] 0.013 | [18] 0.036 | [8] 0.352 | [9] -0.235 | [11] 0.182 | [13] 0.121 | [14] -0.13

CEP295 isoform 3 (UniProt Q9C0D2)
inactive: [1] -0.063 | [3] -0.02 | [15] 0.051 | [5] -0.092 | [16] 0.015 | [17] 0.111 | [7] -0.143 | [18] -0.182 | [19] -0.048 | [8] 0.005 | [9] 0.009 | [10] -0.019 | [11] 0.02 | [13] 0.041 | [14] 0 | [20] 0.053

ATXN2 (UniProt F8WB06)
inactive: [12] 0.187

BNIP3 (UniProt Q12983)
Sequence of UniProt Q12983 (Q12983 whole entry, looked up): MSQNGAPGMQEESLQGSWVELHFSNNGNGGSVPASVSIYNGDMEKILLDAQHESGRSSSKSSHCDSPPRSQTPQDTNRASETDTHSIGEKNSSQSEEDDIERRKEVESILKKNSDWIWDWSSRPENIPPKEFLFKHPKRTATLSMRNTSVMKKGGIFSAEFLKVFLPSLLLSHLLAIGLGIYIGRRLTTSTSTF
inactive: [1] -0.008 | [3] 0.036 | [15] -0.013 | [5] 0.028 | [16] 0.031 | [17] 0.02 | [7] 0.057 | [18] 0.04 | [19] 0.048 | [8] 0.032 | [9] 0.01 | [10] -0.002 | [11] -0.068 | [12] -0.002 | [13] 0.045 | [14] -0.047 | [20] 0.003

CDK11A (UniProt Q9UQ88)
inactive: [1] 0.053 | [3] -0.128 | [15] -0.037 | [5] 0.027 | [7] -0.009 | [18] 0.022 | [8] 0.003 | [9] 0.056 | [10] -0.036 | [11] -0.03 | [12] -0.022 | [13] 0.002 | [14] 0.025 | [20] -0.014
active: [19] 0.414

CEP57L1 (UniProt Q8IYX8)
Sequence of UniProt Q8IYX8 (Q8IYX8 whole entry, looked up): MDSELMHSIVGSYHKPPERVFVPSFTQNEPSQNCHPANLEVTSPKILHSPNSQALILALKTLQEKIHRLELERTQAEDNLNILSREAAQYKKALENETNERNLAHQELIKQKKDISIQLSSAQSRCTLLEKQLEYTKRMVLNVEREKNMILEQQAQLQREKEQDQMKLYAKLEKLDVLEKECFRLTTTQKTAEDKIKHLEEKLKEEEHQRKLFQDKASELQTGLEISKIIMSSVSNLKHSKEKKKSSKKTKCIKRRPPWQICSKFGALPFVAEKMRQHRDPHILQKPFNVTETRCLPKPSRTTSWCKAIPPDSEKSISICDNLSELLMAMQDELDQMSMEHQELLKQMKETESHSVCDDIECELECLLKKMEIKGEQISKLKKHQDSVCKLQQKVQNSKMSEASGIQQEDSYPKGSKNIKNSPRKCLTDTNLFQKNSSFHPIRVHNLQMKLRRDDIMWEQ
inactive: [1] -0.064 | [3] 0.118 | [15] -0.021 | [5] -0.041 | [16] -0.013 | [17] 0.101 | [7] 0.35 | [18] -0.039 | [8] 0.171 | [9] -0.272 | [10] -0.049 | [11] 0.11 | [12] -0.191 | [13] -0.037 | [14] -0.044

CDKL5 (UniProt O76039)
Sequence of UniProt O76039 (O76039 whole entry, looked up): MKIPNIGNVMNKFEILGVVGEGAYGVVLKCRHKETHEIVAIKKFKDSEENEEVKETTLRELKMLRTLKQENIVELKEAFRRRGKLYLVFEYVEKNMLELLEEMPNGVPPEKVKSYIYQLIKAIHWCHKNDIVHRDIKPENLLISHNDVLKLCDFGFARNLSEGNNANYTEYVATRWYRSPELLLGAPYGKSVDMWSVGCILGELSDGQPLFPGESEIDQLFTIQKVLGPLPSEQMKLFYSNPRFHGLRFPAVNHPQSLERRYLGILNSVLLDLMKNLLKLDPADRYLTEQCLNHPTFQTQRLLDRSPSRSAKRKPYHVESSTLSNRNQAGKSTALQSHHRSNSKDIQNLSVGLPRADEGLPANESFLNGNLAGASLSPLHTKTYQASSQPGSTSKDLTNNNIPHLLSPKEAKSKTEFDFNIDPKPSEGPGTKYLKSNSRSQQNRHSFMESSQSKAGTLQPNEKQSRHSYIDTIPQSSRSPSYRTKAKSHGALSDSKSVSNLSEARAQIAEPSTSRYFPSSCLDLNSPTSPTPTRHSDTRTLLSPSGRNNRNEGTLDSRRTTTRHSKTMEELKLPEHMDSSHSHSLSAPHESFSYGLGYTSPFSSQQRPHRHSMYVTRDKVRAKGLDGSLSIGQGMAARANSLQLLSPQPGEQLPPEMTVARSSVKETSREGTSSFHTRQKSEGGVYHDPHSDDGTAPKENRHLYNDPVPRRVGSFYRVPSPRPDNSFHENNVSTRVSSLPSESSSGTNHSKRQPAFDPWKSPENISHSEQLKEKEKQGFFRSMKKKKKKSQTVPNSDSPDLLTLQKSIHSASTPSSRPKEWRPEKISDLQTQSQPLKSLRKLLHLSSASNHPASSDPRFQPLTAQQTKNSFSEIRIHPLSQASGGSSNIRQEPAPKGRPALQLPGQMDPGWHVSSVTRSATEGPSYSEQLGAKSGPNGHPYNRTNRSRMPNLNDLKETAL
inactive: [2] -0.216 | [4] -0.08 | [6] 0.339 | [16] 0.423 | [17] 0.085 | [19] 0.088 | [12] -0.351 | [13] 0.111 | [20] -0.019
